In PMC4336329 (PLoS ONE, 2015):
About 14,000 (4.5%) of roughly 310,000 compounds showed an effect of 50% or more. Effects have a minus sign here. The entries come from a sample that favours strong results as a whole.

target: human ether-à-go-go-related gene (hERG) potassium channel (human, UniProt Q12809); test: primary screen, population patch clamp on CHO cells stably expressing hERG; higher = less effect of the substance
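Further: peak tail current of the secondary pulse compared with the same well before compound.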

Sequence of human ether-à-go-go-related gene (hERG) potassium channel (Q12809 whole entry, looked up): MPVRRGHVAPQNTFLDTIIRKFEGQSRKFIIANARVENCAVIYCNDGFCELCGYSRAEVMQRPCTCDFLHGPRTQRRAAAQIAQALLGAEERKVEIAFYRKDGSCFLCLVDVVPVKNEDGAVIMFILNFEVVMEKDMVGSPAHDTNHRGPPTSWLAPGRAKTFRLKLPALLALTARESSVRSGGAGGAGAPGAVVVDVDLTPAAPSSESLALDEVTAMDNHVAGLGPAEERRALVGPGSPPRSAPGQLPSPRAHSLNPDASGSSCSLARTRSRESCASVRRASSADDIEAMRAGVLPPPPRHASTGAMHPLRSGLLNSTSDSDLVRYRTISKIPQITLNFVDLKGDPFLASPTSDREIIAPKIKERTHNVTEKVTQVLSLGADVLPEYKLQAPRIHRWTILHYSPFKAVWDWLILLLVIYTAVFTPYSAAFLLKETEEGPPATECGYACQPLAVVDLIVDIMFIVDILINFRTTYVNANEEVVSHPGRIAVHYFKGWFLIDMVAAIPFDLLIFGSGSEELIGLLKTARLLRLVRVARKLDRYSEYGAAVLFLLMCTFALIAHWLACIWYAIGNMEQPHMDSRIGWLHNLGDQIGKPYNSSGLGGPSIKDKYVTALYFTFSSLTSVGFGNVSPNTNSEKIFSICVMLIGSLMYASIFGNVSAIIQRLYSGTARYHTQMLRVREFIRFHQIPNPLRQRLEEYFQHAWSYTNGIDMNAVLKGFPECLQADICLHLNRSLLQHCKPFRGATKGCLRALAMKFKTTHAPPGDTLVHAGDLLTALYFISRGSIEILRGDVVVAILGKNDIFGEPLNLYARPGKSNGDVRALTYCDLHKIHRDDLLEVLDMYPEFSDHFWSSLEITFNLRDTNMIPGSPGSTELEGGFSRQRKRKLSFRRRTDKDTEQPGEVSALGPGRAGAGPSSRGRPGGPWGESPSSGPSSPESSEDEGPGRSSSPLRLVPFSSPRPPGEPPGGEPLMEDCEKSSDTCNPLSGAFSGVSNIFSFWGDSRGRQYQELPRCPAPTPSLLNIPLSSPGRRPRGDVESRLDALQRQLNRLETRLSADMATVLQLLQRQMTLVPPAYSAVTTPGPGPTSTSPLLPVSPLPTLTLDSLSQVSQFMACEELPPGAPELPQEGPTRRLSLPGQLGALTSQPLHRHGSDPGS

Structure (SMILES) | hERG current change (%, negative = inhibition) at 10uM
CC(=O)N(C)c1ccc(NC(=O)N2CCOCC2)cc1 | 4.94%
CCOC(=O)C1CCN(C(=O)CN2C(=O)c3ccccc3Sc3ncccc32)CC1 | 6.06%
CCC(=O)N1c2ccc(S(=O)(=O)NCCc3ccc(OC)c(OC)c3)cc2CC1C (stereo not drawn) | 10.3%
CN1CCN(C(=S)SCC(=O)Nc2ccc(Cl)cc2C(=O)c2ccccc2)CC1 | -29.8%
NC(=O)COC(=O)c1sc2ccccc2c1Cl | 24.3%
Cc1ccc2nc(SCC(=O)Nc3ccc4c(c3)OCCO4)[nH]c2c1 | 4.73%
COC(=O)C1Cc2c([nH]c3ccccc23)CN1 (stereo not drawn) | 1.45%
Cc1ccc2nc3c(cc(C(=O)NCCc4ccccc4)c(=N)n3CC3CCCO3)c(=O)n2c1 (stereo not drawn) | -76.9%
Cc1cc(NC(=O)COc2ccc(F)c(Cl)c2)no1 | 17.7%
Cc1cccc(-c2cc(C(=O)NCc3ccccn3)c3ccccc3n2)c1 | -18%
O=C(CSc1nnc(NC(=O)c2cccc(Cl)c2)s1)NCC1CCCO1 (stereo not drawn) | 20%
COc1ccc(CCC(C)N2CCc3ccccc3C2)cc1 (stereo not drawn) | -61.7%
CN(C)CCCOc1ccc2c(c1)Sc1ccccc1CC2=O.Cl | -74.3%
CCOC(=O)N1CCN(C(=O)c2ccc(SC)cc2OC)CC1 | -2.46%
COc1ccc(NC(=O)c2cccc(OC(F)F)c2)cc1Cl | -22.2%
C/C(=N\NC(=O)c1cc2ccccc2cc1O)c1ccccn1 | -3.94%
O=C(NNC(=S)NC(=O)c1ccccc1[N+](=O)[O-])c1ccc(Cl)cc1Cl | -58.2%
O=C1CCCN1CCCNS(=O)(=O)c1cccc(F)c1 | 25.9%
Cc1ccc(S(=O)(=O)N2CCCCC2)cc1C(=O)N1CCN(CCO)CC1 | 3.41%
O=C(OCCN1CCN(C2=NS(=O)(=O)c3ccccc32)CC1)c1ccccc1F | -16.9%
O=C(NCc1ccccn1)c1cn(-c2ccccc2)nc1-c1ccc(Cl)cc1 | -1.67%
Cc1ccc2c(c1)Sc1ccccc1CC2=O | -20.9%
COc1ccc(NC(=O)c2cccc(C#N)c2)cc1NS(=O)(=O)c1ccc(F)cc1 | 8.63%

Structure (SMILES) | hERG current change (%, negative = inhibition) at 10uM
Cc1ccc(S(=O)(=O)N2CCN(S(=O)(=O)N3CCOCC3)CC2)cc1 | 13.4%
O=C(Nc1nc(-c2ccco2)c(-c2ccco2)s1)c1cnccn1 | 3.8%
Fc1ccc(Cn2nnnc2CN2CCN(C3CCCCC3)CC2)cc1 | -45.4%
CN1CCN(c2nc3c(c(=O)n(C)c(=O)n3C)n2Cc2cccc3ccccc23)CC1 | -5.1%
Cc1cccc(NC(=O)CN2CCN(C(=O)C3CCCO3)CC2)c1C (stereo not drawn) | 9.91%
Cc1ccccc1OCC(O)Cn1nnc2ccccc21 (stereo not drawn) | 5.21%
Cc1ccc(-n2cc(CN3CCNC(=O)CC3)c(-c3cccc(C)c3)n2)cc1 | -0.817%
Cc1cccc(-n2c(Cc3ccccc3)nnc2SCc2ccc([N+](=O)[O-])cc2)c1 | -37.6%
COC(=O)Cn1c(C)c(C(C)=O)c(C(C)=O)c1C | 14.1%
O=C(COC(=O)C1(c2ccc(F)cc2)CCCC1)NCc1ccco1 | -2.02%
COc1cc(CN2CCN(c3cccc(C)c3C)CC2)cc([N+](=O)[O-])c1O | 23.5%
O=C(CCN1C(=O)c2ccccc2C1=O)N1CCN(C(=O)c2ccccc2)CC1 | 0.00878%
O=C(CN1CCOCC1)N/N=C/c1ccc(-c2ccc(Br)cc2)o1 | -67.1%
C=CCN(c1ccccc1)S(=O)(=O)c1cccc(C(=O)NC2CCN(Cc3ccccc3)CC2)c1 | -65.3%
CN(CCC#N)C(=O)COC(=O)c1ccc(Cl)c(S(=O)(=O)N(C)c2ccccc2)c1 | -58.2%
O=C(NCc1ccncc1)/C(=N/O)c1ccccc1 | 18.7%
Cc1ccc(OCC(=O)O/N=C(\N)c2ccccn2)cc1C | -11.3%
Cn1cccc1-c1nc2ccc(NC(=O)c3ccccc3)cc2[nH]1 | -39.3%
COC(=O)c1cc(CSC(=N)N)ccc1OCCC(C)C.Cl | -3.46%
CCc1ccc(NC(=O)C/C(C)=N/NC(=O)COc2ccc(C)cc2Br)cc1 | -30.5%
CC(C)N(C(=O)c1ccc2nc(-c3ccccc3)c(-c3ccccc3)nc2c1)C(C)C | -4.73%
CCCCN(C)CCCNC(=O)c1cc(-c2cccs2)nc2ccccc12 | -85.6%
